Reference: PubChem BioAssay (NCATS)
Records with an inconclusive call do not appear. Activity calls are given as the source filed them. Unless noted, calls come from the whole dose curve; as a rule, active = well fitted cell-killing curve with a large enough effect; inconclusive = small, poorly fitted or top-dose-only effect, or effect the other way; inactive = no such curve, though single readings can be large or run the other way.

What was measured:
[1] = Quantitative High-Throughput drug screen in 47 multiple myeloma cell lines against the NCATS MIPE library collection: KMS28PE_JCRB cell viability assay (AID 1918983); note: nearly all actives have a fitted effect of over 35% in size
How it was run: (§1)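 Inhibition of viability over 48 h was scored by ATP content (CellTiter-Glo) in 500-cell wells. Zero and full viability were defined by media-only and DMSO-only wells.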

[2] = Quantitative High-Throughput drug screen in 47 multiple myeloma cell lines against the NCATS MIPE library collection: KMS34_JCRB cell viability assay (AID 1918985); note: nearly all actives have a fitted effect of over 40% in size
How it was run: as §1

[3] = Quantitative High-Throughput drug screen in 47 multiple myeloma cell lines against the NCATS MIPE library collection: OCIMY5_PLB cell viability assay (AID 1918988); note: nearly all actives have a fitted effect of over 65% in size
How it was run: as §1

[4] = Quantitative High-Throughput drug screen in 47 multiple myeloma cell lines against the NCATS MIPE library collection: OPM1_PLB cell viability assay (AID 1918989); note: nearly all actives have a fitted effect of over 40% in size
How it was run: as §1

[5] = Quantitative High-Throughput drug screen in 47 multiple myeloma cell lines against the NCATS MIPE library collection: SKMM1_PLB cell viability assay (AID 1919863); details: SKMM1 myeloma viability, CellTiter-Glo ATP, 48 h; viability: stronger effect = lower value; note: nearly all actives have a fitted effect of over 35% in size
How it was run: as §1

[6] = Quantitative High-Throughput drug screen in 47 multiple myeloma cell lines against the NCATS MIPE library collection: U266_ATCC cell viability assay (AID 1919864); note: nearly all actives have a fitted effect of over 35% in size
How it was run: as §1

[7] = Quantitative High-Throughput drug screen in 47 multiple myeloma cell lines against the NCATS MIPE library collection: XG6_PLB cell viability assay (AID 1919865); note: nearly all actives have a fitted effect of over 40% in size
How it was run: as §1

[8] = Quantitative High-Throughput drug screen in 47 multiple myeloma cell lines against the NCATS MIPE library collection: XG1_PLB cell viability assay (AID 1919866); note: nearly all actives have a fitted effect of over 35% in size
How it was run: as §1

[9] = Quantitative High-Throughput drug screen in 47 multiple myeloma cell lines against the NCATS MIPE library collection: VP6_DJ cell viability assay (AID 1919867); note: nearly all actives have a fitted effect of over 40% in size
How it was run: as §1

[10] = Quantitative High-Throughput drug screen in 47 multiple myeloma cell lines against the NCATS MIPE library collection: UTMC2_PLB cell viability assay (AID 1919868); details: CellTiter-Glo ATP luminescence, 48 h; viability (% of DMSO control): at 45.8 µM (top of the series) unless noted; note: nearly all actives have a fitted effect of over 55% in size
How it was run: as §1

[11] = Quantitative High-Throughput drug screen in 47 multiple myeloma cell lines against the NCATS MIPE library collection: PCM6_Riken cell viability assay (AID 1919870); note: nearly all actives have a fitted effect of over 30% in size
How it was run: as §1

[12] = Quantitative High-Throughput drug screen in 47 multiple myeloma cell lines against the NCATS MIPE library collection: RPMI8226_ATCC cell viability assay (AID 1919871); note: nearly all actives have a fitted effect of over 30% in size
How it was run: as §1

[13] = Quantitative High-Throughput drug screen in 47 multiple myeloma cell lines against the NCATS MIPE library collection: KMS11_JCRBsus cell viability assay (AID 1919873); note: nearly all actives have a fitted effect of over 50% in size
How it was run: as §1

[14] = Quantitative High-Throughput drug screen in 47 multiple myeloma cell lines against the NCATS MIPE library collection: PE2_PLB cell viability assay (AID 1919869); note: nearly all actives have a fitted effect of over 35% in size
How it was run: as §1

[15] = Quantitative High-Throughput drug screen in 47 multiple myeloma cell lines against the NCATS MIPE library collection: OPM2_DSMZ cell viability assay (AID 1919872); note: nearly all actives have a fitted effect of over 30% in size
How it was run: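 Luminescent ATP measurement with CellTiter-Glo gives viability, scaled between DMSO-only wells (100%) and media-only wells (0%). Cells, 500 per well, faced library compounds for 48 hours at 37C.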

[16] = Quantitative High-Throughput drug screen in 47 multiple myeloma cell lines against the NCATS MIPE library collection: KMS28BM_JCRB cell viability assay (AID 1919874); note: nearly all actives have a fitted effect of over 35% in size
How it was run: as §1

[17] = qHTS drug screen for cell cycle checkpoint inhibitors in PARPi-resistant BRCA-mutant ovarian cancer cell lines. (AID 1963452; calls by dose curve); details: PEO1/OlaR viability, CellTiter-Glo luminescence, 96 h; for Z-AUC: stronger effect = lower value
How it was run: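 PEO1, PEO4 and PEO1/OlaR ovarian cancer cells, 600 per well, exposed 96 h at 37C to a dilution series. Viability read by CellTiter-Glo luminescence, normalized to DMSO and empty wells; activity summarized as Z-AUC.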

[18] = qHTS for identification of novel therapeutic agents for treatment of microphthalmiaassociated transcription factor (MiT) renal cell carcinoma (RCC) (AID 1963991; calls by dose curve); details: CellTiter-Glo, 48 h; for z-score: stronger effect = lower value
How it was run: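 Viability of three TFE3-fusion renal carcinoma lines measured by CellTiter-Glo after 48 h treatment with each of 1912 compounds at 11 concentrations. Responses scaled between DMSO (100%) and empty wells (0%) before curve fitting.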

[19] = Quantitative High-Throughput drug screen in 47 multiple myeloma cell lines against the NCATS MIPE library collection: OCIMY7_PLB cell viability assay (AID 1918987); note: nearly all actives have a fitted effect of over 65% in size
How it was run: as §1

[20] = measured here: PEO1 parental Z-AUC
[21] = TFE3-RCC UOK109 viability, measured here: UOK109 Z-AUC
[22] = TFE3-RCC viability, measured here: UOK124 Z-AUC
[23] = TFE3-RCC viability, measured here: UOK145 Z-AUC
Potency is the fitted concentration of half-maximal effect.

CC(C)=CCCC(C)=CCCC(C)=CCSc1ccccc1C(=O)O
active: Potency [1] 1.66 µM | Potency [2] 1.32 µM | Potency [3] 1.48 µM | Potency [4] 14.8 µM | Potency [5] 2.64 µM | Potency [6] 0.372 µM | Potency [7] 4.18 µM | Potency [8] 662 nM | Potency [9] 1.87 µM | Potency [10] 1.18 µM | Potency [11] 6.62 µM | Potency [12] 0.418 µM | Potency [13] 0.209 µM

COc1c(N2C[C@@H]3CCCN[C@H]3C2)c(F)cc2c(=O)c(C(=O)O)cn(C3CC3)c12
1.3: z-score [18, 22]
inactive: Potency [1] | Potency [4] | Potency [6] | Potency [8] | Potency [14] | Potency [11] | Potency [12] | Potency [13] | Potency [16] | Z-AUC [17] 0.687
0.58: Z-AUC [17, 20]
active: Potency [2] 9.35 µM | Potency [15] 6.62 µM
1.15: Z-AUC ([17]; measured here: PEO4 Z-AUC)
0.422: z-score [18, 21]
1.53: z-score [18, 23]

COC(=O)C[C@](O)(CCCC(C)(C)O)C(=O)O[C@@H]1C(OC)=C[C@]23CCCN2CCc2cc4c(cc2[C@H]13)OCO4
-2.6: Z-AUC ([17]; measured here: PEO4 Z-AUC)
-2.08: Z-AUC [17, 20]
0.544: z-score [18, 22]
inactive: Potency [1] | Potency [19] | Potency [4] | Potency [7] | Potency [8] | Potency [15]
active: Potency [2] 16.6 µM | Potency [14] 20.9 µM | Potency [13] 29.6 µM | Potency [16] 10.5 µM | Potency [17] 436 nM
0.67: z-score [18, 23]
0.959: z-score [18, 21]

CC(C)(C)c1cc(C(C)(C)C)c(NC(=O)c2c[nH]c3ccccc3c2=O)cc1O
0.665: z-score [18, 23]
0.941: z-score [18, 22]
0.938: z-score [18, 21]
inactive: Potency [1] | Potency [2] | Potency [4] | viability [5] 97.5% | Potency [6] | Potency [7] | Potency [10] | Potency [14] | Potency [11] | Potency [13] | Potency [16]

O=C(Nc1nc2cccc(-c3ccc(CN4CCS(=O)(=O)CC4)cc3)n2n1)C1CC1
0.544: Z-AUC [17, 20]
inactive: Z-AUC [17] 0.985
0.638: Z-AUC ([17]; measured here: PEO4 Z-AUC)
active: Potency [1] 13.2 µM | Potency [2] 8.33 µM | Potency [19] 9.35 µM | Potency [3] 6.62 µM | Potency [4] 14.8 µM | Potency [5] 16.6 µM | Potency [6] 14.8 µM | Potency [7] 16.6 µM | Potency [9] 18.7 µM | Potency [14] 16.6 µM | Potency [11] 16.6 µM | Potency [13] 13.2 µM | Potency [16] 14.8 µM

CC1COC2(CCN(c3nc(=O)c4cc(C(F)(F)F)cc([N+](=O)[O-])c4s3)CC2)O1 (configuration not stated)
0.189: Z-AUC [17, 20]
1.51: z-score [18, 21]
0.808: z-score [18, 23]
0.861: Z-AUC ([17]; measured here: PEO4 Z-AUC)
0.131: z-score [18, 22]
inactive: Potency [1] | Potency [2] | Potency [4] | Potency [6] | Potency [7] | Potency [8] | Potency [9] | Potency [10] | Potency [11] | Potency [12] | Potency [13] | Z-AUC [17] 0.328

O=C(O)[C@H](Cc1c[nH]c2ccccc12)N1C(=O)c2ccccc2C1=O
0.59: z-score [18, 21]
0.982: Z-AUC [17, 20]
0.777: z-score [18, 23]
0.462: z-score [18, 22]
inactive: Potency [1] | Potency [2] | Potency [3] | Potency [4] | viability [5] 111% | Potency [12] | Potency [15] | Potency [13] | Potency [16] | Z-AUC [17] 1.05
active: Potency [19] 30.3 µM | Potency [9] 48.1 µM | viability (% of DMSO control) [10] 115% [at 92.2 µM]
0.872: Z-AUC ([17]; measured here: PEO4 Z-AUC)

O=C(NCCCNc1nc(Nc2cccc(NC(=O)N3CCCC3)c2)ncc1I)c1cccs1
0.426: Z-AUC ([17]; measured here: PEO4 Z-AUC)
inactive: Z-AUC [17] 1.15
active: Potency [1] 18.7 µM | Potency [2] 1.05 µM | Potency [19] 1.87 µM | Potency [3] 13.2 µM | Potency [4] 3.72 µM | Potency [5] 20.9 µM | Potency [6] 18.7 µM | Potency [7] 1.32 µM | Potency [8] 1050 nM | Potency [9] 2.09 µM | Potency [14] 1.18 µM | Potency [11] 5.26 µM
1.02: Z-AUC [17, 20]

O=c1c2ccccc2nc2n1CCc1c-2[nH]c2ccccc12
active: Potency [19] 18.7 µM | Potency [5] 23.5 µM | Potency [11] 13.2 µM
inactive: Potency [1] | Potency [2] | Potency [6] | Potency [7] | Potency [9] | Potency [10] | Potency [15]

COc1cccc2nc(-c3cccs3)nc(NN3C(=O)C=C(C)C3=O)c12
active: Potency [1] 2.64 µM | Potency [2] 0.0296 µM | Potency [19] 0.0264 µM | Potency [3] 0.0418 µM | Potency [4] 0.0833 µM | Potency [5] 1.05 µM | Potency [6] 0.118 µM | Potency [7] 0.0833 µM | Potency [8] 26.4 nM | Potency [9] 0.0372 µM | Potency [11] 0.0418 µM | Potency [12] 2.09 µM | Potency [13] 0.0083 µM | Potency [16] 0.0332 µM | Potency [17] 4360 nM
-1.8: Z-AUC [17, 20]
-2.06: Z-AUC ([17]; measured here: PEO4 Z-AUC)

CCOc1cc2ncc(C#N)c(Nc3ccc(F)c(Cl)c3)c2cc1NC(=O)C=CCN(C)C
-1.07: z-score [18, 23]
-1.47: z-score [18, 22]
-2.91: z-score [18, 21]
active: Potency [1] 14.8 µM | Potency [2] 4.69 µM | Potency [3] 0.264 µM | Potency [4] 11.8 µM | Potency [5] 16.6 µM | Potency [6] 18.7 µM | Potency [7] 2.64 µM | Potency [9] 4.69 µM | Potency [10] 0.296 µM | Potency [14] 5.9 µM | Potency [11] 1.66 µM | Potency [12] 10.5 µM | Potency [15] 14.8 µM | Potency [13] 2.64 µM | Potency [16] 3.32 µM | Potency ([18]; TFE3-RCC UOK109 viability, active = Z-AUC below -0.8 in all three lines) 11.8 nM
